Experimental findings from PubChem BioAssay (NCATS) are described below.

Inconclusive results are not listed. The source made the active and inactive calls. Unless noted, the call rests on the fitted dose curve; in most records, active means well fitted curve in the direction sought with a large enough effect; inconclusive means small, poorly fitted or top-dose-only effect, or another doubt; inactive means no such curve, though single readings can be large; an effect the other way counts as inactive or inconclusive.

A short description of experiment [1]: qHTS to identify inhibitors of the type 1 interferon - major histocompatibility complex class I in skeletal muscle: primary screen against the NCATS Mechanism Interrogation Plate v5.0 (MIPE) Libary (AID 1347411). Further: potency means the concentration at half of the fitted maximal effect; nearly all actives have a fitted effect of over 65% in size. The method in brief:
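Seed engineered human myoblasts (HLA-B HiBit) in medium without dexamethasone containing 4 ng/ml IFN-beta; after 1 hr add compound titrations (top 46 uM final). Incubate 24 hrs at 37 C, lyse 10 min with HiBiT reagent, read luminescence.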

A short description of experiment [2]: Primary qHTS for inhibitors of nuclear receptor binding SET domain protein 2 (NSD2) in an isogenic RCH-ACV NSD2 p.E1099K mutant (9B) (AID 1645876). Further: potency means the concentration at half of the fitted maximal effect; nearly all actives have a fitted effect of over 70% in size.
Experiment [3] is described as follows: Primary qHTS for inhibitors of nuclear receptor binding SET domain protein 2 (NSD2) in an RCH-ACV wild type WT cells (2C) (AID 1645877). Further: potency means the concentration at half of the fitted maximal effect; nearly all actives have a fitted effect of over 70% in size.
In experiment [4] the target is Glutathione peroxidase 1 (Homo sapiens) (UniProt P07203). Nature of the experiment: Primary qHTS Assay for Inhibitors of Recombinant Selenoprotein Glutathione Peroxidase 1 (GPX1) (AID 1845191). Further: nearly all actives have a fitted effect of over 65% in size. Summed up:
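GR-coupled readout: NADPH consumption tracked by fluorescence, ex 340/em 450 nm, at t=0 and after 15 min at RT. Final mix 10 nM GPX1, 1 mM GSH, 0.5 mM CHP, 0.5 mM NADPH, 100 nM GR, 0.01% BSA, following 30 min enzyme–compound preincubation.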

The target of experiment [5] is Phospholipid hydroperoxide glutathione peroxidase GPX4 (Homo sapiens) (UniProt P36969). In words: Primary qHTS Assay for Inhibitors of Recombinant Selenoprotein Glutathione Peroxidase 4 (GPX4) (AID 1845192). Further: on the % scale 0 is the no-effect control and ±100 the full control effect; nearly all actives have a fitted effect of over 65% in size. Conditions: outcome: dose series up to 50 µM unless noted. Summed up:
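Steps: GPX4 plus compound, 30 min RT; add GR/GSH/NADPH master mix; start with cumene hydroperoxide; read 340/450 nm fluorescence at 0 and 15 min. Finals were 200 nM GPX4, 1 mM GSH, 0.5 mM CHP, 0.5 mM NADPH, 100 nM GR.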

Experiment [6] can be described thus: qHTS drug screen for cell cycle checkpoint inhibitors in PARPi-resistant BRCA-mutant ovarian cancer cell lines. (AID 1963452; calls by dose curve; further: potency means the concentration at half of the fitted maximal effect). To be noted: PEO1/OlaR viability, CellTiter-Glo luminescence, 96 h; for Z-AUC: stronger effect = lower value. Summed up: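 PEO1, PEO4 and PEO1/OlaR ovarian cancer cells, 600 per well, exposed 96 h at 37C to a dilution series. Viability read by CellTiter-Glo luminescence, normalized to DMSO and empty wells; activity summarized as Z-AUC.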

The nature of experiment [7]: qHTS assay to identify inhibitors of the type 1 interferon - major histocompatibility complex class I in skeletal muscle: Counter screen cell viability and HiBit confirmation (AID 1347412). Further: potency means the concentration at half of the fitted maximal effect. On activity change, negative = inhibition: on the % scale 0 is the no-effect control and ±100 the full control effect. On all read-outs here: nearly all actives have a fitted effect of over 60% in size. To be noted: iHSKM muscle cells + IFN-b, HiBiT or CellTiter-Glo, 24 h; for activity change, negative = inhibition: at 45.9 µM (top of the series). Summed up: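 Luminescence read-out: Nano-Glo HiBiT lytic signal from C-terminally HiBiT-tagged HLA-B in CRISPR-edited human myoblasts, plus CellTiter Glo ATP as viability counter screen. IFN-beta 4.0 ng/ml; 24 hrs treatment at 37 C, 5% CO2.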

Setting [8] is: measured here: PEO1 parental Z-AUC.

Glutathione peroxidase 1 (Homo sapiens), sequence (P07203 whole entry, looked up): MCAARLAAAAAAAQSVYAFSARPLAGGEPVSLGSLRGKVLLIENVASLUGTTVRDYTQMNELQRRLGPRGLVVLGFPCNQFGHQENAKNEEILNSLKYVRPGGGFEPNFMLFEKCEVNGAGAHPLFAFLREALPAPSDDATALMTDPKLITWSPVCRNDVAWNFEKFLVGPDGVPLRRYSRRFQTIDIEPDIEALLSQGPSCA
Phospholipid hydroperoxide glutathione peroxidase GPX4 (Homo sapiens), sequence (P36969 whole entry, looked up): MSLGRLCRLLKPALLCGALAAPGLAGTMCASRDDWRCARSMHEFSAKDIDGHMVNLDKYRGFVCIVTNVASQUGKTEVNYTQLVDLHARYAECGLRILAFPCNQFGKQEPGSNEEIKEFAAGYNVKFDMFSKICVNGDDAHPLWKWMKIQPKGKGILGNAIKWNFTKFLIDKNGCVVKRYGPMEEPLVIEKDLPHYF

For `C[C@@H]1C[C@H](N)C[C@H](c2ccncc2NC(=O)c2ccc(F)c(-c3c(F)cccc3F)n2)C1`, the figures for the Potency in experiment [1], in experiment [2] and in experiment [3] were 26200 nM (active), 14800 nM (active) and 11800 nM (active), respectively. Also, the Potency entry in experiment [4] and in experiment [5] was “inactive” throughout. The results for the Z-AUC in experiment [6], in experiment [6] (setting [8]) and in experiment [6] (measured here: PEO4 Z-AUC) were -0.973 (inactive), -0.644 and -0.817, respectively. Moreover, the figures for the activity change, negative = inhibition in experiment [7] (HiBiT) and in experiment [7] (Viability) were -24.5% (inactive) and -19.6% (inactive), respectively.
As to `CN(C)CCN1C(=O)c2cccc3cc(NC(N)=O)cc(c23)C1=O`, the Potency in experiment [1] is 7390 nM (active); in experiment [2] it was 2350 nM (active); in experiment [3] it was 1860 nM (active); in experiment [7] (HiBiT), 17600 nM (active). Besides, the Potency result in experiment [4] and in experiment [5] was “inactive” in each case. The Z-AUC is -0.63 (inactive) in experiment [6], -1.2 in experiment [6] (setting [8]) and -1.08 in experiment [6] (measured here: PEO4 Z-AUC). Besides, in experiment [7] (Viability), the activity change, negative = inhibition is -14% (inactive).
For the molecule `COc1cc2c3c(n(CCCNCCO)c(=O)c2cc1OC)-c1cc2c(cc1C3=O)OCO2`, the Potency in experiment [1] is 5870 nM (active); in experiment [2], 26.3 nM (active); in experiment [3] it was 29.5 nM (active); in experiment [6], 7.8 nM (active). The Potency entry in experiment [4] and in experiment [5] was “inactive” throughout. Also, the Z-AUC in experiment [6] (setting [8]) was -2.45; in experiment [6] (measured here: PEO4 Z-AUC) it was -1.56. In addition, the activity change, negative = inhibition in experiment [7] (HiBiT) is -14.1% (inactive); in experiment [7] (Viability) it was -9.73% (inactive).
As for `CN(C)C/C=C/C(=O)Nc1ccc(C(=O)N2CCC[C@@H](Nc3ncc(Cl)c(-c4c[nH]c5ccccc45)n3)C2)cc1`, the Potency was 1470 nM (active) in experiment [1], 166 nM (active) in experiment [2], 132 nM (active) in experiment [3] and 1110 nM (active) in experiment [7] (HiBiT). For the same molecule, the Potency entry in experiment [4] and in experiment [5] was “inactive” throughout. Further, the values for the Z-AUC in experiment [6], in experiment [6] (setting [8]) and in experiment [6] (measured here: PEO4 Z-AUC) were -1.88 (inactive), -2.59 and -2.1, respectively. For the same molecule, the activity change, negative = inhibition in experiment [7] (Viability) was 26.2% (inactive).
In the case of `CC1(C)OC2=C(C(=O)c3ccccc3C2=O)[C@H](NCc2ccccc2)[C@@H]1O`, the Potency in experiment [1] is 9300 nM (active); in experiment [2], 7420 nM (active); in experiment [3], 6610 nM (active); in experiment [7] (HiBiT), 9910 nM (active); in experiment [7] (Viability) it was 14000 nM (active). Besides, the Potency result in experiment [4] and in experiment [5] was “inactive” in each case. For the same molecule, the Z-AUC in experiment [6] was 0.63 (inactive); in experiment [6] (setting [8]), 1.22; in experiment [6] (measured here: PEO4 Z-AUC) it was 1.45.
Take `C=CCNc1c(O)cc2c(O)c1C[C@@H](C)C[C@H](OC)[C@H](O)[C@@H](C)/C=C(/C)[C@H](OC(N)=O)[C@@H](OC)/C=C\C=C(\C)C(=O)N2`: the Potency in experiment [1] was 52.3 nM (active); in experiment [2] it was 1660 nM (active); in experiment [3], 1050 nM (active); in experiment [7] (HiBiT), 44.3 nM (active). For the same molecule, the Potency result in experiment [4] and in experiment [5] was “inactive” in each case. Further, the Z-AUC in experiment [6] is 0.465 (inactive); in experiment [6] (setting [8]), 0.348; in experiment [6] (measured here: PEO4 Z-AUC), 0.268.
In the case of `COc1cccc2c1C(=O)c1c(O)c3c(c(O)c1C2=O)C[C@@](O)(/C(CO)=N/NC(=O)CCCCCN1C(=O)C=CC1=O)C[C@@H]3O[C@H]1C[C@H](N)[C@H](O)[C@H](C)O1`, the Potency in experiment [1] was 3300 nM (active); in experiment [2] it was 209 nM (active); in experiment [3], 132 nM (active); in experiment [6], 1100 nM (active); in experiment [7] (HiBiT) it was 2790 nM (active). Further, in experiment [4], the Potency entry is “inactive”. Also, the values for the Z-AUC in experiment [6] (setting [8]) and in experiment [6] (measured here: PEO4 Z-AUC) were -1.6 and -1.55, respectively. For the same molecule, the activity change, negative = inhibition in experiment [7] (Viability) was -0.403% (inactive).
As for `CC(=O)NCC(=O)N1[C@@H]2CC[C@H]1c1ccc(Nc3ncc(C(F)(F)F)c(NC4CCC4)n3)cc12`, the Potency was 4660 nM (active) in experiment [1], 590 nM (active) in experiment [2], 166 nM (active) in experiment [3] and 3130 nM (active) in experiment [7] (HiBiT). The Potency result in experiment [4] and in experiment [5] was “inactive” in each case. Moreover, the Z-AUC in experiment [6] was -0.104 (inactive); in experiment [6] (setting [8]), -0.113; in experiment [6] (measured here: PEO4 Z-AUC) it was -0.17. The activity change, negative = inhibition in experiment [7] (Viability) is -29.6% (inactive).
In the case of `CO[C@H]1/C=C\C=C(\C)C(=O)NC2=CC(=O)C(NCCN(C)C)=C(C[C@@H](C)C[C@H](OC)[C@H](O)[C@@H](C)/C=C(/C)[C@@H]1OC(N)=O)C2=O`, the Potency in experiment [1] was 46.6 nM (active); in experiment [2], 332 nM (active); in experiment [3], 235 nM (active); in experiment [6], 219 nM (active); in experiment [7] (HiBiT), 17.6 nM (active). The Potency entry in experiment [4] and in experiment [5] was “inactive” in each case. For the same molecule, the Z-AUC in experiment [6] (setting [8]) was -2.33; in experiment [6] (measured here: PEO4 Z-AUC), -1.76.
Consider `C=CCNC1=C2CC(C)CC(OC)C(O)C(C)/C=C(\C)C(OC(N)=O)C(OC)/C=C/C=C(\C)C(=O)NC(=CC1=O)C2=O` (stereo not given), for which the Potency is 58.7 nM (active) in experiment [1], 1320 nM (active) in experiment [2], 1320 nM (active) in experiment [3] and 49.7 nM (active) in experiment [7] (HiBiT). In addition, the Potency result in experiment [4] is “inactive”. Moreover, the Z-AUC in experiment [6] was -0.25 (inactive); in experiment [6] (setting [8]) it was -0.657; in experiment [6] (measured here: PEO4 Z-AUC) it was -0.0403.
Consider `C[C@@]12C(=O)OC(=O)[C@]1(C)[C@H]1CC[C@@H]2O1`, for which the Potency was 5870 nM (active) in experiment [1]; 6610 nM (active) in experiment [2]; 4680 nM (active) in experiment [3]; 27900 nM (active) in experiment [7] (HiBiT); 14000 nM (active) in experiment [7] (Viability). In addition, the Potency result in experiment [4] and in experiment [5] was “inactive” in each case. Further, the Z-AUC in experiment [6] was 0.0424 (inactive); in experiment [6] (setting [8]) it was 0.505; in experiment [6] (measured here: PEO4 Z-AUC), 0.28.
